These results are taken from PubChem BioAssay AID588651 (The Scripps Research Institute Molecular Screening Center, 2011).

A number with no mark means an inactive call. Active and inactive are the calls of the source. Cut-off read from the data, not from the text of the source: active = inhibition above about 65%; inactive = the rest.

For this experiment, the system named is Fam108b. Put plainly: Fam108b inhibitors and proteome off-target selectivity – biochemical, gel-based ABPP, recombinant soluble Fam108b, HTS hits, complex proteome, late-stage follow-up (AID 588651).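 Note: Fam108b spiked into mouse brain membrane proteome.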 The conditions noted are these: FP-rhodamine labeling in proteome, at 20 µM, active compounds read high.
Consider `O=[N+]([O-])c1ccc(NN=Cc2ccccc2O)cc1`, for which the inhibition is 0%.
In the case of `O=C(O)c1ccc(S(=O)(=O)/N=C2\C=C(Nc3ccccc3F)C(=O)c3ccccc32)cc1`, the inhibition was 0%.
In the case of `O=C(O)C1Nc2ccc(Br)cc2C2C=CCC12` (stereo not given) it was 0%; in that of `CCN(CC)S(=O)(=O)c1cc(NC(=O)COC(=O)c2sc3ccccc3c2Cl)ccc1C`, 10%; in that of `O=C1C(Cl)=C(Nc2ccc3cn[nH]c3c2)C(=O)c2ccccc21`, 0%.
The same measure for `Cc1cccc(N=Cc2nc(-c3ccccc3Br)oc2O)n1`: 10%; for `Cc1c(O)ccc(C=NNc2nc(-c3cccnc3)nc3ccccc23)c1O`: 85% (active).
The same measure for `O=C(NC1CCCCC1)c1sc(=S)n2c1[nH]c(=O)c1ccccc12`: 0%; for `COc1ccc(/C=C2\SC(=S)N(CC(=O)OCC(=O)Nc3cc(Cl)cc(Cl)c3)C2=O)cc1`: 0%.
`CSC[C@@H]1NC(=S)N(c2ccc(C)cc2)C1=O`: the inhibition was 0%.
The same measure for `O=c1cc(-c2ccc(O)c(-c3c(O)cc(O)c4c(=O)cc(-c5ccc(O)cc5)oc34)c2)oc2cc(O)cc(O)c12`: 95% (active).
The same measure for `O=C(NN=Cc1ccc(O)cc1)c1cccc(NN=Cc2ccc(O)cc2)c1`: 60%; for `CC(C)(C)c1nc2scc(-c3cccs3)c2c(=O)o1`: 80% (active).
The same measure for `Cc1nc2scc(-c3ccc(Cl)cc3)c2c(=O)o1`: 95% (active); for `COc1cccc2c1C(=O)c1c(O)c3c(c(O)c1C2=O)C[C@@](O)(C(=O)CO)C[C@@H]3O[C@H]1C[C@H](N)[C@H](O)[C@H](C)O1`: 0%.
For the compound `Cc1ccc(S(=O)(=O)Nc2ccccc2C(=O)Nc2nc(-c3ccc(F)cc3)cs2)cc1`, the inhibition is 40%.
Regarding `Brc1ccc(-c2csc(Nc3nc(-c4ccc(Br)cc4)cs3)n2)cc1`, the inhibition was 50%.
In the case of `COc1cccc(C=NNC(=O)c2[nH]c(C)c(C(=O)NN=Cc3cccc(OC)c3O)c2C)c1O` it was 75% (active).
The same measure for `Cc1cc(NN=Cc2c(O)ccc3ccccc23)nc(-c2ccccc2O)n1`: 85% (active); for `COc1ccc(S(=O)(=O)/N=C2\C=C(Nc3ccc(O)cc3)C(=O)c3ccccc32)cc1`: 25%.

As usually defined, the inhibition is the percentage by which the read-out fell short of the control.
